# Data: PubChem BioAssay AID1794835 (Parasite Biology Lab, Institute for Biomedicine and …, 2023)
# Hit rate of the full screen: of about 2,500 compounds, about 45 (2%) were called active. Rule as the data show it: active = inhibition mostly above about 45% (no sharp cut-off); inactive = mostly below about 37%. What follows is part of a selection rich in actives, with near analogues and random picks from the rest.
# Test: anti-Giardia activity of synthetic compounds – Compounds Australia Scaffold Library subset, 24/48 h, primary screen (AID 1794835);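 as to inhibition: 0% = parasite counts in DMSO vehicle wells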
# Conditions: Giardia lamblia BRIS/91/HEPU/1279 trophozoite counts, imaging, at 10 µM
# [1] = measured here: growth inhibition at 24 h, stronger effect = higher value
structure (smiles),measurement,setting,value
Cc1nc(C2(NC(=O)CCc3ncc(-c4ccccc4F)o3)CCCCC2)no1,inhibition,,inactive
Cc1ccc(NC(=O)c2nnc(C3CCCN3C(=O)NC3CCCC3)s2)cc1 (configuration not stated),inhibition,stronger effect = higher value,4.4% (inactive)
same,inhibition,[1],1%
CCN(Cc1cccs1)C(=O)CN1CCC(n2c(=O)[nH]c3ccccc32)CC1,inhibition,,inactive
O=C(CN1C(=O)COc2ccc(C(=O)N3CCCCC3)cc21)NCc1ccccc1,inhibition,,inactive
CN1CCN(CCNC(=O)CN2C(=O)C3CCCCN3c3ccc(C(=O)N4CCCC4)cc32)CC1 (configuration not stated),inhibition,stronger effect = higher value,13% (inactive)
same,inhibition,[1],11.7%
Cc1ccc(NC(=O)CN2C(=O)C3CCCCN3c3ccc(C(=O)N4CCCC4)cc32)cc1 (configuration not stated),inhibition,stronger effect = higher value,62.4% (active)
same,inhibition,[1],35.5%
O=C(NCCCN1CCN(c2ccccc2)CC1)c1noc2c1CCCCC2,inhibition,stronger effect = higher value,9.7% (inactive)
Cc1cccc(CC(=O)N2CCN(c3nc4cccnc4n(Cc4ccccc4)c3=O)CC2)c1,inhibition,stronger effect = higher value,38.8% (inactive)
same,inhibition,[1],12.1%
CCN1CCCc2cc(C(=O)N3CCOCC3)sc21,inhibition,,inactive
CCC1Cn2c(C(=O)NCCN(C)C3CCCCC3)cc3cccc(c32)O1 (configuration not stated),inhibition,stronger effect = higher value,53.7% (active)
same,inhibition,[1],13.8%
Cc1nccc2[nH]c(=O)c(C(=O)NCCCN(C)C3CCCCC3)cc12,outcome,,inactive
same,inhibition,[1],0.2%
Cc1cc(C)c2c(=O)n(CC(=O)Nc3ccc(Br)cc3)c(=O)n(C)c2n1,outcome,,inactive
same,inhibition,[1],4.9%
CCC1CCCCN1C(=O)Cn1c(C(=O)OC)cc2occc21 (configuration not stated),inhibition,stronger effect = higher value,8.8% (inactive)
CCc1nnc2c3ccccc3nc(N3CCN(c4cccc(Cl)c4)CC3)n12,inhibition,stronger effect = higher value,73.1% (active)
same,inhibition,[1],33.5%
CC(C)C(=O)N1CCN(c2nc3ccccc3c3nnc(-c4cccs4)n23)CC1,inhibition,,inactive
Cc1cc2n(n1)CCCN2CC(=O)N1CCN(c2cccc(Cl)c2)CC1,inhibition,stronger effect = higher value,5.3% (inactive)
O=C1CC(C(=O)N2CCN(c3ccccc3F)CC2)CN1Cc1ccccc1 (configuration not stated),inhibition,,inactive
COc1cccc(CCC(=O)N2CCCC(c3nnc4n3CCCCC4)C2)c1 (configuration not stated),inhibition,stronger effect = higher value,2.6% (inactive)
same,inhibition,[1],2.1%
O=c1c2cnc(N3CCCCC3)nc2ccn1CCc1ccccc1,inhibition,,inactive
O=C(c1ccco1)N1CCC(NS(=O)(=O)c2ccc(Cl)cc2)CC1,outcome,,inactive
same,inhibition,[1],0.2%
O=C(Nc1ccccc1)c1cc(-c2cccs2)n(C2CCS(=O)(=O)C2)n1 (configuration not stated),inhibition,stronger effect = higher value,1.7% (inactive)
same,inhibition,[1],9.1%
Cc1cccc(-c2noc(Cn3cccn3)n2)c1,outcome,,inactive
same,inhibition,[1],3.8%
Cc1ccc(S(=O)(=O)NC2CCN(C(=O)Cc3ccc(Br)cc3)CC2)cc1,inhibition,stronger effect = higher value,3.1% (inactive)
same,inhibition,[1],2%
Cc1ccnc(N2CCCC(C(=O)N3CC=C(c4ccccc4)CC3)C2)n1 (configuration not stated),inhibition,stronger effect = higher value,46.1% (active)
same,inhibition,[1],18%
Cc1ccnc(N2CCCC(C(=O)NC3CCCC3)C2)n1 (configuration not stated),inhibition,stronger effect = higher value,10.9% (inactive)
same,inhibition,[1],2.5%
O=C(C1CCN(S(=O)(=O)c2ccccc2)CC1)N1CC=C(c2ccccc2)CC1,outcome,,inactive
same,inhibition,[1],1%
O=c1c2ccsc2ncn1Cc1nc(Cc2ccccc2)no1,inhibition,,inactive
Cc1ncc([N+](=O)[O-])n1Cc1csc(Cc2ccccc2)n1,inhibition,stronger effect = higher value,67% (active)
same,inhibition,[1],30.1%
CC(NC(=O)Cc1csc(Cc2ccccn2)n1)c1ccc(F)cc1 (configuration not stated),outcome,,inactive
same,inhibition,[1],5.1%
